Measured values published in PubChem BioAssay (NCI).
Compounds without any hit were thinned out: in the full panel of roughly 79,000, 15% have a hit. Active and inactive are the calls of the source. Cut-off read from the data, not from the text of the source: active = growth inhibition above about 70%; inactive = the rest.

Assay: NCI Yeast Anticancer Drug Screen. Data for the cln2 rad14 strain (AID 165);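 note: 0% = growth equal to vehicle treated cultures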
Details: S. cerevisiae cln2 rad14 strain, at 50.0 µM, active compounds read high
Procedure, shortened: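 The screen exposed genetically defined yeast (cln2 rad14) to test compounds and scored growth inhibition relative to vehicle-treated controls.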
For C=C(C)CN(Cc1ccccc1)C1CCCCCCC1, the growth inhibition was -5.75% (inactive). In the case of CCN(CC)CCOC(=O)Cc1cccc2c(=O)cc(-c3ccc(OC)cc3)oc12, the growth inhibition is reported as 8.9% (inactive). For CCOC(=O)c1ccc(NCCCc2c(C)nc(N)[nH]c2=O)cc1, the growth inhibition was -10.3% (inactive). With O=C(CC1=NC2NN(c3ccccc3)C(=O)C2=C1CC(=O)C(c1ccccc1)c1ccccc1)C(c1ccccc1)c1ccccc1 (stereo not given) the growth inhibition was 32% (inactive). With CCN1CC(O)c2cc(N=NC(N)=O)c(O)cc21 (stereo not given) the growth inhibition was -8.85% (inactive). With Cc1cc(=O)c2cc(Cc3ccc(N)cc3)ccc2[nH]1 the growth inhibition was 3.05% (inactive). In the case of O=C1C(Cl)N(c2c(Cl)cccc2Cl)C1c1c[nH]c2ccccc12 (stereo not given), the growth inhibition is reported as -22.4% (inactive). For COc1ccc(-n2c(=O)c(N=Nc3ccccc3)c(O)n(-c3ccccc3OC)c2=S)cc1, the growth inhibition was -13.7% (inactive). For CC(C)C(=O)CC(c1ccc(Cl)cc1)N1N=C(C(C)C)CC1c1ccc(Cl)cc1 (stereo not given), the growth inhibition was -27.4% (inactive). In the case of CCOC(=O)C(C#N)C(=O)c1ccccc1-c1ccccc1[N+](=O)[O-] (stereo not given), the growth inhibition is reported as -9.4% (inactive). For O=C(C[n+]1ccncc1)c1ccc2c(c1)CCCC2, the growth inhibition was -5.95% (inactive). For CN(C)Cc1ccc2ccccc2c1CC(O)(c1ccccc1)c1ccccc1, the growth inhibition was 2.25% (inactive). In the case of CCC(=O)N1NC(=O)C(CC)(CC)C1=O, the growth inhibition is reported as 10.7% (inactive). For CC1=NN(c2ccccc2)C(=O)/C1=C1\SC(c2ccccc2)(c2ccccc2)c2ccccc21, the growth inhibition was 7.95% (inactive). For CC(C)(C)n1nnnc1N, the growth inhibition was -0.05% (inactive). In the case of O=Cc1ccc(OCc2cccc([N+](=O)[O-])c2)cc1, the growth inhibition is reported as -2.6% (inactive). For Cc1ccc(Cl)cc1N, the growth inhibition was -27% (inactive). For CC1(C)CC(Nc2ccc(Nc3ccccc3)cc2)CC(C)(C)N1, the growth inhibition was -9.8% (inactive). With COC1OC2COc3ccccc3OC2C2C1N2C(N)=S (stereo not given) the growth inhibition was 1.65% (inactive). In the case of CCN(c1ccccc1C(=O)O)S(=O)(=O)c1ccc(C)cc1, the growth inhibition is reported as 27.6% (inactive). In the case of c1ccc(SC(Sc2ccccc2)=C2CCC2)cc1, the growth inhibition is reported as 14.8% (inactive). In the case of NC(CSS(=O)(=O)c1ccccc1)C(=O)O (stereo not given), the growth inhibition is reported as 0.5% (inactive). In the case of COc1cccc(NC(=O)CC(=O)N2N=C(N(CCC#N)c3ccc(Cl)cc3)CC2c2ccccc2)c1 (stereo not given), the growth inhibition is reported as 8.9% (inactive). With CCOC(=O)C1CN(C2CCCCC2)CCC1=O (stereo not given) the growth inhibition was -37% (inactive). For CCC12OC3(CC)C4C(=O)OC1C1(CC)OC4(CC)C3C(=O)OC21, the growth inhibition was -5.75% (inactive). For NC(=O)CCn1ccc2ccccc21, the growth inhibition was -1.25% (inactive). In the case of Clc1cccc(CC(Br)Br)c1, the growth inhibition is reported as 23% (inactive). For CSc1ccc(C2OC(=O)c3ccccc32)c2ccccc12 (stereo not given), the growth inhibition was 8.25% (inactive). In the case of COc1cc(C2C3=C(COC3=O)OC(C)(C)Oc3cc4c(cc32)OCO4)cc(OC)c1O (stereo not given), the growth inhibition is reported as -28.7% (inactive). With CCCCNC(=O)Nc1cc(C)ccc1C the growth inhibition was -9.75% (inactive). With O=[N+]([O-])c1ccc(O)c(O)c1 the growth inhibition was 12.8% (inactive). In the case of CC1(c2ccco2)CCC(=O)CC1=O (stereo not given), the growth inhibition is reported as 11.2% (inactive). In the case of COc1cc(C(c2cc3c(cc2OC(C)=O)OCO3)C(C(C)=O)C(C)=O)cc(OC)c1OC (stereo not given), the growth inhibition is reported as -4% (inactive). With COc1ccc(CCCNC(=O)c2cc(OC)c(OC)cc2CCO)cc1OC the growth inhibition was -9.6% (inactive). In the case of Cc1[nH]c2ccccc2c1C1=CC(=O)N(c2ccccc2)C1=O, the growth inhibition is reported as 21.4% (inactive). In the case of CC(C)C1C(O)C23CCC4C(C)(CO)CCCC4(C)C2CC13 (stereo not given), the growth inhibition is reported as -15.4% (inactive). With O=C(O)c1c[n+]([O-])ccc1Cl the growth inhibition was -42% (inactive). In the case of Cc1ccc([N+](=O)[O-])cc1N1CCNC1=O, the growth inhibition is reported as -62.7% (inactive). With CC(=O)Nc1c(C(=N)C#N)ncn1CCO the growth inhibition was 11.2% (inactive). For COC(=O)C1=C(C)C=C(N2CCOCC2)C(C(=O)OC)C1c1ccccc1 (stereo not given), the growth inhibition was -3.1% (inactive).
